Source: PubChem (National Center for Advancing Translational Sciences (NCATS))
VACV mCherry inh = vaccinia inhibition (mCherry reporter). AID 720579. Vaccinia virus mCherry reporter infection, fluorescence. 310,000 compounds, 0.63% hits. Potency, µM (highest dose often 36.5 µM), for the others: at the top dose activity change, negative = inhibition, most hits filed as inhibitors; calls by dose curve; tested in A549 cells; further: on the % scale 0 is the no-effect control and ±100 the full control effect; nearly all actives have a fitted effect of over 35% in size
VACV Venus inh = vaccinia inhibition (Venus reporter). 330,000 compounds, 0.46% hits. Vaccinia virus Venus reporter expression, fluorescence. Potency, µM (doses to about 36.5 µM), for inactives: at the top dose activity change, negative = inhibition, usual class: inhibitors; calls by dose curve; tested in A549 cells; further: on the % scale 0 is the no-effect control and ±100 the full control effect; nearly all actives have a fitted effect of over 30% in size
HCV inh = blocks hepatitis C virus; Huh7.5.1 HCVcc-Cre infection, luciferase reporter, 44 h; Potency, µM (top dose mostly 41.8 µM), inactives show at the highest dose activity change, negative = inhibition, most hits filed as inhibitors; 340,000 compounds, 3.4% hits; AID 651820; further: on the % scale 0 is the no-effect control and ±100 the full control effect
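Compounds are dispensed onto cells plated 4 h earlier at 1,000 per well, with HCVcc-Cre virus (about 0.5 moi) added next. Following 44 h of culture, luminescent signal is measured for 15 sec after 15 min with substrate at room temperature.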
NS1 inh = blocks influenza NS1 protein function. 270,000 compounds, 0.4% hits. AID 2326. Potency, µM (titrated, usually from 46.1 µM), for inactives: top-dose activity, positive = more growth; calls by dose curve; further: actives are rising curves; nearly all actives have a fitted effect of over 50% in size
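In this qHTS, NS1 from influenza A is expressed in budding yeast, where it slows growth. Cells are switched from glucose to 2% galactose medium (pH 6.0, -URA), treated with compound, and growth recovery is read at OD600.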
Pf growth 48h = P. falciparum growth inhibition at 48 hours (one generation) | P. falciparum luciferase growth in erythrocytes, 48 h | Potency, µM (series often up to 28.7 µM), inactives show at the top dose activity change, negative = inhibition, hits mostly inhibitors | 310,000 compounds, 5.9% hits; further: on the % scale 0 is the no-effect control and ±100 the full control effect
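Firefly luciferase activity from engineered P. falciparum reports growth; inhibitors lower the luminescent signal. Cultures contained 2% hematocrit erythrocytes at 0.1% final parasitemia.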
Pf growth 96h = P. falciparum growth inhibition at 96 hours. AID 504834. 320,000 compounds, 6.9% hits. P. falciparum luciferase reporter growth, 96 h. Potency, µM (top dose mostly 28.7 µM), inactives show at the highest dose activity change, negative = inhibition, most hits filed as inhibitors; further: on the % scale 0 is the no-effect control and ±100 the full control effect
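Two parasite generations (96 h, 37 C, 5% CO2) of compound exposure in infected erythrocytes (0.05% parasitemia, 2% hematocrit). Luciferase-reporter P. falciparum; decreased luminescence indicates inhibited growth, aimed at apicoplast-acting delayed death.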
* = called active by the depositor; i = inactive; u = inconclusive; x = no result shown; ! = not active in a repeat. An excerpt weighted towards active compounds, which were near 11% of everything screened. Unless noted, the call rests on the fitted dose curve; in most records, active means well fitted inhibition curve with a large enough effect; inconclusive means small, poorly fitted or top-dose-only effect, or another doubt; inactive means no such curve, though single readings can be large or run the other way. Potency means the concentration at half of the fitted maximal effect.

SMILES	VACV mCherry inh	VACV Venus inh	HCV inh	NS1 inh	Pf growth 48h	Pf growth 96h
COC(=O)C1=C(c2ccc(OCc3ccccc3)cc2)C[C@@H]2CC[C@H]1N2C(=O)NCc1ccc(N(C)C)cc1	u	u	26%	x	u	9.3µM*
Cc1c(CCO)sc[n+]1CC(=O)OCCC12CC3CC(CC(C3)C1)C2	i	6%	-8%	-1%	5.2µM*	1µM*
COc1ccc(CCNC(=O)c2ccc3nc(CCc4ccccc4)oc3c2)cc1OC	-9%	-2%	x	x	x	x
Nc1nc(Cl)cc(Sc2ccc3ccccc3c2)n1	x	u	-20%	-4%	1%	37%
Cc1cc(C)n(-c2nc(NC(C)(C)C)nc(NC(C)(C)C)n2)n1	x	4%	u	4%	u	16%
O=C(C1CC(=O)N(c2ccc(Cl)cc2)C1)N1CCC(c2nc3ccccc3[nH]2)CC1 (stereo not drawn)	-14%	-29%	-12%	x	10µM*	u
CC(=O)OCC1=C(C(=O)O)N2C(=O)[C@@H](NC(=O)Cc3cccs3)[C@H]2SC1	2%	-2%	0.56µM*!	18%	-13%	-9%
O=C(NCCc1ccccc1)c1ccc(S(=O)(=O)N2CCCCC2)cc1	-8%	-13%	x	x	x	x
Cc1ccc(S(=O)(=O)N2CCCCC2C(=O)Nc2nncs2)cc1 (stereo not drawn)	x	x	3%	1%	23%	-1%
CC1=NN(c2ccc([N+](=O)[O-])cc2)C(=O)/C1=C\N(C)C	-22%	-10%	16%	1%	21%	7.4µM*
O=C1Nc2ccc(Br)cc2C1(O)Cc1ccncc1 (stereo not drawn)	x	-9%	10%	4%	8%	42%
N#Cc1ccc(CN2CCN(C(=O)c3ccc(S(=O)(=O)NCc4ccco4)cc3)CC2)cc1	x	x	6.3µM*	x	u	3.7µM*
CCCCCCn1c(=O)n2n(c1=O)[C@@H]1CN(S(=O)(=O)c3ccc(C)cc3)C[C@]1(O)[C@@H](OC(=O)NCc1ccccc1F)C2	-20%	u	x	x	x	x
CCOC(=O)c1cccc(NC(=O)/C=C/c2ccc3c(c2)OCO3)c1	-23%	u	13µM*	-5%	196%	u
N#Cc1cc([N+](=O)[O-])ccc1NC(=O)COC(=O)C12CC3CC(CC(C3)C1)C2	x	x	x	1%	-19%	u
NS(=O)(=O)c1ccc(CCNC(=O)c2cc(S(=O)(=O)N3CCCCC3)ccc2Cl)cc1	-29%	-6%	x	x	x	x
Cn1c(Cl)nc2ccccc21	x	x	-4%	8%	5%	14%
C/C(=N\Nc1cc(C)nc(-c2ccccc2)n1)c1cccc([N+](=O)[O-])c1	x	x	u	6%	12µM*	0.41µM*
CCc1ccc(/C=C/C(=O)C2C(=O)c3ccccc3C2=O)cc1	4%	1%	u	20%	0.93µM*	0.93µM*
COc1cc2c(cc1NC(=O)CSc1nnc(Cc3cccs3)n1C)oc1ccccc12	x	-28%	10µM*	-83%	-9%	19%
CC12CC3CC(C)(C1)CC(Nc1nc(N4CCOCC4)nc4ccccc14)(C3)C2	i	-13%	1%	-1%	1.7µM*	1.3µM*
CC1CC(C)CN(CCCNC(=O)Cc2c(C(=O)O)n(C)c3ccccc23)C1 (stereo not drawn)	-18%	-1%	u	4%	2%	x
Cc1ccc(CNC(=S)Nc2cc(C)ccc2OC(F)F)cc1	-7%	-9%	u	-9%	4%	31%
CC(C)CCc1noc(CN(C)CCC2CCOCC2)n1	-3%	-17%	8%	-3%	7%	7%
O=C(NCc1ccco1)c1ccc2ccccc2n1	-23%	-8%	-13%	-57%	8%	10µM*
